The nature of test [1]: qHTS assay to identify small molecule antagonists of the estrogen related receptor (ERR) signaling pathway from Tox21 library - cell viability counter screen (AID 1224834). Further: nearly all actives have a fitted effect of over 30% in size. Further: potency means the concentration at half of the fitted maximal effect. An outline of the steps:
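Multiplexed viability counter screen in ERR cells: 17.5 h compound exposure at 37 C, CellTiter-Fluor added, 30 min at 37 C/5% CO2, fluorescence read.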
Background: Quantitative high-throughput screening tests each substance at several concentrations.

In test [2] the target is Luciferin 4-monooxygenase (Photinus pyralis) (UniProt P08659). Kind of test: qHTS assay to identify small molecule inhibitors of firefly luciferase (AID 1224835). Further: nearly all actives have a fitted effect of over 25% in size. Further: potency means the concentration at half of the fitted maximal effect. On activity change, negative = inhibition: series mostly up to about 120 µM. The procedure, abridged: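 Biochemical qHTS: compounds run as interplate titrations against purified firefly enzyme, with D-luciferin and ATP each at its KM concentration. Light output recorded by CCD imaging.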

Test [3] is described as follows: qHTS assay to identify small molecule agonists of the constitutive androstane receptor (CAR) signaling pathway - cell viability counter screen (AID 1224836). Further: nearly all actives have a fitted effect of over 45% in size. Further: potency means the concentration at half of the fitted maximal effect. On viability change, negative = cytotoxic: series mostly up to about 92 µM. An outline of the steps: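 Counter screen multiplexed with the CAR reporter readout: HepG2 cells co-transfected with hCAR and the CYP2B6-2.2kb construct receive a 15-concentration compound series and 0.75 uM PK11195 (final), then CellTiter-Fluor fluorescence is read after 23 h.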

Test [4] is described as follows: qHTS assay to identify small molecule antagonists of the constitutive androstane receptor (CAR) signaling pathway - cell viability counter screen (AID 1224837). Further: nearly all actives have a fitted effect of over 45% in size. Further: potency means the concentration at half of the fitted maximal effect. On activity change, negative = cytotoxicity: series mostly up to about 92 µM. An outline of the steps: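 Read-out: CellTiter-Fluor fluorescence after 23 hr at 37 C/5% CO2. Cells: HepG2 double-stable for hCAR and CYP2B6-2.2kb. Compounds tested at 15 concentrations in the presence of CITCO, final concentration 50 nM.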

Test [5] concerns the target Nuclear receptor subfamily 1 group I member 3 (Homo sapiens) (UniProt Q14994). As to the kind of experiment: qHTS assay to identify small molecule antagonists of the constitutive androstane receptor (CAR) signaling pathway (AID 1224838).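 Further: HepG2 cells stably expressing hCAR with CYP2B6 luciferase reporter stimulated by CITCO; nearly all actives have a fitted effect of over 40% in size.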 Further: potency means the concentration at half of the fitted maximal effect. An outline of the steps: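 Read-out: ONE-Glo luciferase luminescence after 30 min at room temperature. HepG2-CYP2B6-hCAR double-stable cells, compounds in 15-point titration plus 50 nM CITCO final, 24 h at 37 C/5% CO2.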

The target is the same in test [6]. Kind of test: qHTS assay to identify small molecule agonists of the constitutive androstane receptor (CAR) signaling pathway (AID 1224839). Further: nearly all actives have a fitted effect of over 15% in size. Further: potency means the concentration at half of the fitted maximal effect. On activation: series mostly up to about 92 µM. An outline of the steps:
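A 15-concentration quantitative screen uses HepG2 cells co-transfected stably with human CAR and CYP2B6-2.2kb reporter. Treatment lasts 24 h with 0.75 uM PK11195 final present; ONE-Glo luminescence is the signal.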

A short description of test [7]: qHTS assay to identify small molecule antagonists of the estrogen related receptor signaling pathway with the pleiotropic PPARgamma coactivator (PGC) from Tox21 10K library - cell viability counter screen (AID 1224840; active means well fitted cell-killing curve with a large enough effect in the repeat runs, not every such curve was filed as active; further: nearly all actives have a fitted effect of over 40% in size; further: potency means the concentration at half of the fitted maximal effect). An outline of the steps:
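Fluorescence read-out of CellTiter-Fluor viability reagent, added after cells had been exposed to compound in DMSO for 17.5 h at 37 C; 30 min development at 37 C/5% CO2. Cells: PGC/ERR line, 2,000/well.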

Test [8] in a line: qHTS assay to identify small molecule agonists of the estrogen related receptor signaling pathway with the pleiotropic PPARgamma coactivator (PGC) (AID 1224823). An outline of the steps:
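Luminescence from One-Glo reagent (30 min, room temperature) was read after 18 h compound treatment at 37 C of PGC/ERR cells plated 6 h beforehand; compounds delivered in DMSO by pin tool.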

The nature of test [9]: qHTS assay to identify small molecule antagonists of the estrogen related receptor signaling pathway with the pleiotropic PPARgamma coactivator (PGC) from Tox21 10K library (AID 1224841; call rule not given here; further: actives are mostly falling curves and most rising ones were filed inactive; nearly all actives have a fitted effect of over 50% in size; further: potency means the concentration at half of the fitted maximal effect; on activity, negative = inhibition: series mostly up to about 92 µM). An outline of the steps:
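Luminescence read-out (One-Glo luciferase reagent, 30 min at room temperature) from PGC/ERR cells exposed to DMSO-dissolved test compounds for 18 h at 37 C; cells, 2,000 per well, had been preincubated 6 h before compound transfer.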

A short description of test [10]: qHTS assay to identify small molecule agonists of the estrogen related receptor signaling pathway with the pleiotropic PPARgamma coactivator (PGC) from Tox21 10K library (AID 1224842). Further: nearly all actives have a fitted effect of over 15% in size. Further: potency means the concentration at half of the fitted maximal effect. The procedure, abridged: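 PGC/ERR reporter cell line, 2,000 cells per well, incubated 6 h at 37 C before 23 nL compound in DMSO was added. After 18 h at 37 C, One-Glo luminescence read following 30 min at room temperature.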

Records with an inconclusive call do not appear. Values without a mark were called inactive. Active and inactive are the calls of the source. Unless noted, the call rests on the fitted dose curve; in most records, active means well fitted curve in the direction sought with a large enough effect in the repeat runs; inconclusive means weak or mixed curves; inactive means no such curve, though single readings can be large; an effect the other way counts as inactive or inconclusive.
On the % scale 0 is the no-effect control and ±100 the full control effect.

Chain of Nuclear receptor subfamily 1 group I member 3 (Homo sapiens) (Q14994 whole entry, looked up): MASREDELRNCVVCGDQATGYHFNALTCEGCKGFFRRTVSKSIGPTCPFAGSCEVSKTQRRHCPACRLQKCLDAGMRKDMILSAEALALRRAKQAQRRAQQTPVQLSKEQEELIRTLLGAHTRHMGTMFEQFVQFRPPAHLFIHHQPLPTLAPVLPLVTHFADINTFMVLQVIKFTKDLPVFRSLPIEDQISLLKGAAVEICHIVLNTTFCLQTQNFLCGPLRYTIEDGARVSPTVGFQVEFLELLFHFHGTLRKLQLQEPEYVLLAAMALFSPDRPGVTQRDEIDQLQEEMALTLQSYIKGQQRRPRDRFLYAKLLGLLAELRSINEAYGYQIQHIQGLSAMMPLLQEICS
Chain of Luciferin 4-monooxygenase (Photinus pyralis) (P08659 whole entry, looked up): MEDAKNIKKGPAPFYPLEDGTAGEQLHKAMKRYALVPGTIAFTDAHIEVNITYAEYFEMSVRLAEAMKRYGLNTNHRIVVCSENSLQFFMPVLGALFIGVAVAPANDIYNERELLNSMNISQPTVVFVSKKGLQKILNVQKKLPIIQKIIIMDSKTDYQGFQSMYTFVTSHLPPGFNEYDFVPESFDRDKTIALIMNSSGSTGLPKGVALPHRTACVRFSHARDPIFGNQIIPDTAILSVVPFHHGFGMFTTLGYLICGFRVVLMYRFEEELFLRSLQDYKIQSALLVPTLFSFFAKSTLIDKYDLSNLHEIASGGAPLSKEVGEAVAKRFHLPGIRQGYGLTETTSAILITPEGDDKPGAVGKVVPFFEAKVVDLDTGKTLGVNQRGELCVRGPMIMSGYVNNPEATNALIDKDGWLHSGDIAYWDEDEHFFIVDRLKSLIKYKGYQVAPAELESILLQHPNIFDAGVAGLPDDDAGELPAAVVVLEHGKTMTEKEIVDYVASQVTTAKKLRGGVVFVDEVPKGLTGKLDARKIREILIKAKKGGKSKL

Turning to `Cc1ccc(N(CCO)CCO)cc1`, the Potency entry in [1], in [2], in test [3], in test [4], in [5] and in test [6] was “inactive” each time. Further, in test [7], the Potency entry is “inactive”.

As for `CC12CC3CC(C)(C1)CC(N)(C3)C2`, the result in test [8] was inactive. For the same compound, the Potency entry in [1], in test [2], in [3], in [4], in test [5] and in test [6] was “inactive” throughout. The Potency entry in [7], in test [9] and in test [10] was “inactive” each time.

For `CCCCCCCCCCCCCOC(=O)CCSCCC(=O)OCCCCCCCCCCCCC`, the viability change, negative = cytotoxic was -0.449% [at 19 µM] in test [1], -3.39% [at 19 µM] in test [3] and 0.0068% [at 19 µM] in [7]. For the same compound, the activity change, negative = inhibition in [2] was -2.08% [at 23.6 µM]. Also, in test [4], the activity change, negative = cytotoxicity was -3.13% [at 19 µM]. Also, the activity, negative = inhibition in test [5] was 5.4% [at 19 µM]. Further, in test [6], the activation is -0.548% [at 19 µM].

Consider `CC[C@H]1OC(=O)[C@H](C)[C@@H](O[C@H]2C[C@@](C)(OC)[C@@H](O)[C@H](C)O2)[C@H](C)[C@@H](O[C@@H]2O[C@H](C)C[C@H](N(C)C)[C@H]2O)[C@](C)(O)C[C@@H](C)C(=O)[C@H](C)[C@@H](O)[C@]1(C)O`, for which the Potency entry in [1], in test [2], in [3], in test [4], in [5] and in test [6] was “inactive” throughout. Moreover, in test [7], the Potency result was “inactive”.

`Cc1ccc(NC(=O)N(C)C)cc1NC(=O)N(C)C`: the Potency entry in test [1], in test [2], in test [3], in test [4], in [5] and in test [6] was “inactive” throughout. In addition, the Potency result in [7] is “inactive”.

Turning to `CC(C)(C)C1(CCc2ccc(Cl)cc2)CO1` (stereo not given), the Potency entry in test [1], in test [2], in [3], in test [4], in test [5] and in test [6] was “inactive” throughout. Also, the Potency entry in [7] was “inactive”.

For `CC(C)N(C)C`, the Potency result in test [1], in [2], in test [3], in test [4], in test [5] and in test [6] was “inactive” each time. Further, the Potency entry in [7] is “inactive”.

On to `CNC1CCCN(c2c(F)cc3c(=O)c(C(=O)O)cn(C4CC4)c3c2OC)C1` (stereo not given), for which the Potency result in test [1], in test [2], in test [3], in [4], in test [5] and in [6] was “inactive” in each case. In addition, the Potency entry in test [7] was “inactive”.

On to `CCN(CC)CC(=O)Nc1c(C)cccc1C(=O)OC`, for which the Potency result in test [1], in test [2], in [3], in test [4], in [5] and in [7] was “inactive” in each case. For the same compound, the Potency in [6] is 23.7 µM (active).

For the compound `COC(=O)C1=C(C)NC(C)=C(C(=O)OC(C)(C)CN(C)CCC(c2ccccc2)c2ccccc2)C1c1cccc([N+](=O)[O-])c1` (stereo not given), the compound was classed as inactive in [8]. Further, the values for the Potency in test [1] and in test [9] were 23.7 µM (active) and 16.8 µM (active), respectively. The Potency entry in test [5], in test [6] and in test [10] was “inactive” in each case.

In the case of `CSCC[C@H](NC(=O)[C@H](Cc1c[nH]c2ccccc12)NC(=O)CCNC(=O)OC(C)(C)C)C(=O)N[C@@H](CC(=O)O)C(=O)N[C@@H](Cc1ccccc1)C(N)=O`, the Potency result in [1], in test [2], in test [3], in [4], in test [5] and in test [6] was “inactive” throughout. The Potency result in [7] is “inactive”.

Turning to `CC(C)Cc1ccc(CC(=O)O)cc1`, the Potency entry in test [1], in test [2], in test [3], in [4], in [5] and in test [6] was “inactive” each time. In addition, the Potency entry in test [7], in test [9] and in test [10] was “inactive” in each case.

Regarding `COC(OC)OC`, the Potency entry in test [1], in [2], in test [3], in [4], in test [5] and in test [6] was “inactive” in each case. The Potency result in test [7] is “inactive”.

Take `O=C(O)CCC(=O)c1ccc(-c2ccccc2)cc1`: the Potency entry in [1], in test [3], in [4], in test [5], in [6] and in [7] was “inactive” throughout. Besides, the Potency in test [2] is 6.92 µM (active).

On to `O=C(NS(=O)(=O)/C=C/c1ccccc1)c1ccc(F)cc1Cl`, for which the Potency result in [1], in [2], in test [3], in [4], in test [5] and in test [6] was “inactive” each time. In addition, the Potency result in [7] and in [9] was “inactive” each time. For the same compound, in test [10], the Potency was 13.7 µM (active).

As to `CCC1CCC(CCC(=O)O)C1` (stereo not given), the Potency result in test [1], in test [2], in test [3], in [4], in test [5] and in test [6] was “inactive” in each case. Also, the Potency result in test [7], in test [9] and in test [10] was “inactive” each time.

Turning to `COC(=O)CC(C(C)=O)C(=O)OC` (stereo not given), the Potency entry in test [1], in [2], in test [3], in [4], in [5] and in [6] was “inactive” throughout. The Potency entry in test [7] was “inactive”.

On to `O=C1CC[C@@H](C(=O)O)N1`, for which the Potency result in test [1], in test [2], in test [3], in test [4], in test [5] and in [6] was “inactive” each time. The Potency result in test [7], in [9] and in [10] was “inactive” each time.

For `O=C(O)c1ccc(O)cc1O`, the Potency entry in test [1], in [2], in test [3], in [4], in test [5] and in [6] was “inactive” each time. In addition, the Potency result in test [7], in [9] and in test [10] was “inactive” throughout.

Take `C=Cc1ccc(OC(C)=O)cc1`: the Potency result in test [1], in [2], in test [3], in test [4], in test [5] and in [6] was “inactive” throughout. Further, the Potency result in test [7], in test [9] and in [10] was “inactive” in each case.

Consider `CCOC(=O)Oc1ccc(CCNC(=O)[C@H](CCSC)NC(C)=O)cc1OC(=O)OCC`, for which the Potency result in test [1], in test [2], in test [3], in test [4], in test [5] and in test [6] was “inactive” each time. In test [7], the Potency result was “inactive”.

Take `CN1C(CSCC(F)(F)F)Nc2cc(Cl)c(S(N)(=O)=O)cc2S1(=O)=O` (stereo not given): the Potency result in test [1], in test [2], in [3], in test [4], in test [5] and in [6] was “inactive” throughout. For the same compound, the Potency entry in [7] and in [10] was “inactive” each time.

Take `[Cl][Nd]([Cl])[Cl]`: the Potency entry in test [1], in test [3], in test [4], in test [5], in [6] and in [7] was “inactive” throughout. Moreover, the Potency result in [9] and in [10] was “inactive” throughout. Besides, the Potency in [2] is 39.9 µM (active).

Regarding `CC(=O)OCC1=C(C(=O)O)N2C(=O)[C@@H](NC(=O)CSc3ccncc3)[C@H]2SC1`, the Potency result in test [1], in [2], in [3], in test [4], in [5] and in test [6] was “inactive” throughout. Also, the Potency result in test [7], in [9] and in test [10] was “inactive” each time.

For the compound `CCN(Cc1cccc(S(=O)(=O)O)c1)c1ccc(C(=C2C=CC(=[N+](CC)Cc3cccc(S(=O)(=O)O)c3)C=C2)c2ccc(O)cc2S(=O)(=O)[O-])cc1`, the Potency in test [1] is 16.6 µM (active); in test [2] it was 10.8 µM (active); in test [3], 16.6 µM (active); in test [4], 29.5 µM (active); in [5] it was 11.7 µM (active); in test [7], 33.1 µM (active). Also, the Potency in test [9] is 16.6 µM (active). The Potency result in [6] and in [10] was “inactive” each time.

Turning to `CC(=O)N[C@@H](Cc1ccc(O)cc1)C(=O)O`, the Potency result in [1], in [2], in [3], in test [4], in test [5] and in test [6] was “inactive” each time. Moreover, the Potency entry in test [7], in [9] and in test [10] was “inactive” throughout.

The record behind these values is PubChem BioAssay (Tox21).
